From PubChem BioAssay
A selection: hits, their analogues and other compounds. The true share with any hit is near 1.2%.
PKA-R1A act = activators of PKA-R1A holoenzyme, primary screen, biochemical, fluorescence polarization, Cy5-IP20, bovine R1A, mouse PKAc. cAMP-dependent protein kinase type I-alpha regulatory subunit (Bos taurus) + …. PKA-R1A dissociation; scaled: DMSO 0%, 113 µM cGMP 100%. activation, % at 11.4 µM. 340,000 compounds, 0.083% hits. AID 504707, 2011;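 active = percent activation above the mean of all tested compounds plus 3 SD, cut at about 19% in these data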;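 note: higher means more PKAc released from R1A so a rise in polarization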
PKA-R2B activ = activators of PKA-R2B holoenzyme, primary screen, biochemical, fluorescence polarization, Cy5-IP20, human; PKA-R2B holoenzyme dissociation; R2B truncated from residue 108, S112A mutant; 0% DMSO only, 100% 113 µM cGMP; 340,000 compounds, 0.079% hits; activation, % at 11.4 µM; AID 504700, 2011; cAMP-dependent protein kinase catalytic subunit beta (Homo sapiens) + cAMP-dependent …;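 active = activation above a cutoff set at the mean over all compounds plus 3 SD, cut at about 18% in these data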;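 note: higher means more holoenzyme dissociation and a rise in polarization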
Target sequence (P31323 whole entry, looked up, other chains not shown, the tested form may be a part): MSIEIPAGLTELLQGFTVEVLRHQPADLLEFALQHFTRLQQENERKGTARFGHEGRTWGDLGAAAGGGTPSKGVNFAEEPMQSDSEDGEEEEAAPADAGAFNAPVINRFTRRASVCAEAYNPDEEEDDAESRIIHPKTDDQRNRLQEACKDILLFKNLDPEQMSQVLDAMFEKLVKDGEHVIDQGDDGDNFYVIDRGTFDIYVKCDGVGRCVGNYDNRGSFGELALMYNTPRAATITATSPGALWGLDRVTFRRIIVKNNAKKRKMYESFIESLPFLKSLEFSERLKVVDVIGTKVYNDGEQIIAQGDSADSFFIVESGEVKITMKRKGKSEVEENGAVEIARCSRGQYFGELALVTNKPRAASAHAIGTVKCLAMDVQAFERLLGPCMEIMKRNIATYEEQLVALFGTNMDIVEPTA
PG9 binder = binders of HIV-1 gp120 antibody PG9, primary screen, biochemical, TR-FRET; HIV-1 gp120 / PG9 antibody interaction; TR-FRET gp120-PG9 antibody binding; inhibition, % at 6.7 µM; 360,000 compounds, 0.43% hits; in the data active = inhibition above about 8.5%
Rev-erbA mod = modulators of Rev-erb alpha DNA binding, primary screen, biochemical, FITC-DNA, fluorescence polarization, uHTS. Rev-erbα–FITC-DNA binding, 90 min. activity, % at 10 µM. 370,000 compounds, 0.79% hits;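 active = activity above about 14%, limit read from the data; passing the limit was not always enough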
PG9 bind confirm = binders of anti-gp120 antibody PG9, confirmation, biochemical, TR-FRET | shares compounds with PG9 binder | TR-FRET PG9 antibody binding | inhibition, % at 6.7 µM | 1,500 compounds, 90% hits | AID 651571, 2012; in the data active = inhibition above about 9%
PGV04 Ab binding = binders of control antibody PGV04, counter-screen for PG9 antibody binder project, biochemical, TR-FRET, distinct HIV envelope site | AID 651604, 2012 | shares compounds with PG9 binder | 1,500 compounds, 95% hits | TR-FRET PGV04 antibody-gp120 binding | inhibition, % at 6.7 µM; in the data active = inhibition above about 9.5%
Rev-erbA confirm = modulators of Rev-erb alpha DNA binding, confirmation, biochemical, FITC-DNA, fluorescence polarization, single point; shares compounds with Rev-erbA mod; 90 min; activation, % at 25 µM; 3,000 compounds, 61% hits;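 active = activation at or above a set limit, or at least 3 SD above the negative control mean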
RORg counter = modulation of RORgamma DNA binding, dose response, counter-screen for Rev-erb alpha modulator project, biochemical, fluorescence polarization, FITC-DNA; shares compounds with Rev-erbA mod; IC50, µM; purified RORgamma protein-FITC-DNA binding; 910 compounds, 8% hits;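 active = Compounds whose fitted half-maximal concentration for disrupting protein-DNA binding is below 10 micromolar; the record names Rev-erb in its text, so the target is in doubt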
Large screens that a line does not name were inactive (follow-up assays come after a bar, where shown).

CC(=O)c1ccc(Nc2ncnc3ccc(Br)cc23)cc1	PG9 binder 11, Rev-erbA mod 121 | PG9 bind confirm 20 | PGV04 Ab binding 56 | Rev-erbA confirm 119 | RORg counter inactive
Cc1cc2c(cc1S(=O)(=O)N1CCN(c3cccc(C(F)(F)F)c3)CC1)OCC(=O)N2	none
Cc1cccc2cc(C#N)c(SCC(=O)NCc3cccs3)nc12	PG9 binder 42, Rev-erbA mod 87 | PG9 bind confirm 50 | PGV04 Ab binding 75 | Rev-erbA confirm 61 | RORg counter inactive
COc1ccc(NC(=O)NNC(=O)COc2ccc3cc(Br)ccc3c2)cc1OC	PG9 binder 18, Rev-erbA mod 77 | PG9 bind confirm 29 | PGV04 Ab binding 39 | Rev-erbA confirm 65 | RORg counter inactive
Cc1ccc(OCC(=O)Nc2cccc3nsnc23)c(C)c1	none
COC1=C[C@H](C(=O)NCc2ccc(Br)cc2)[C@H](C)[C@@H](c2ccccc2)CC1=O	none (no result: PKA-R1A act, PKA-R2B activ, PG9 binder)
O=C(c1ccc(F)cc1Cl)N(Cc1ccccn1)CC1CCCO1 (stereo not given)	none (no result: PKA-R1A act, PKA-R2B activ, PG9 binder)
COc1cccc(NC(=O)CSc2ncnc3c2oc2ccccc23)c1	PG9 binder 68.7, Rev-erbA mod 684.7 | PG9 bind confirm 75.5 | PGV04 Ab binding 92.8 | Rev-erbA confirm 749.3 | RORg counter inactive
CC(COc1cccc([N+](=O)[O-])c1)CN1CCC(C(O)(c2ccccc2)c2ccccc2)CC1 (stereo not given)	none (no result: PKA-R1A act, PKA-R2B activ, PG9 binder)
CCCOc1ccc(C2C(C(=O)c3ccco3)=C(O)C(=O)N2CCCn2ccnc2)cc1OC (stereo not given)	none
O=c1c(Cl)c(N2CCN(S(=O)(=O)c3ccccc3)CC2)cnn1-c1ccccc1	none
O=C1CCc2cc(S(=O)(=O)N3CCN(Cc4cccc5c4OCO5)CC3)ccc2N1	none (no result: PKA-R1A act, PKA-R2B activ, PG9 binder)
Cc1cc(C)c2nc(SCC(=O)Nc3cc(C)on3)c(C#N)cc2c1	PG9 binder 28, Rev-erbA mod 103 | PG9 bind confirm 52 | PGV04 Ab binding 75 | Rev-erbA confirm 68 | RORg counter inactive
O=C(Nc1ccc(F)cc1)c1cc2cc(Cl)ccc2[nH]1	PG9 binder 11.0, Rev-erbA mod 43.3 | PG9 bind confirm 12.7 | PGV04 Ab binding 21.2 | Rev-erbA confirm inactive
O=C(CSc1nc2ccccc2n1Cc1ccccc1)NN=C/C=C/c1ccccc1	none (no result: PKA-R1A act, PKA-R2B activ, PG9 binder)
Cc1cccc(C)c1NC(=O)COc1ccccc1C(=O)Nc1ccc(Br)cn1	PG9 binder 62, Rev-erbA mod 118 | PG9 bind confirm 61 | PGV04 Ab binding 83 | Rev-erbA confirm 92 | RORg counter inactive
Cc1cc(C)c(NC(=O)CSc2nc3ncc(Br)cc3[nH]2)c(C)c1	PG9 binder 39, Rev-erbA mod 124 | PG9 bind confirm 41 | PGV04 Ab binding 65 | Rev-erbA confirm 99 | RORg counter inactive
Cc1cc(-n2c(SCC(=O)Nc3ccc(Br)cc3)nc3n[nH]c(C)c3c2=N)ccc1Cl	PG9 binder 24, Rev-erbA mod 37 | PG9 bind confirm 21 | PGV04 Ab binding 29 | Rev-erbA confirm 22
c1ccc(OC2CCN(c3ncnc4sccc34)CC2)cc1	none (no result: PKA-R1A act, PKA-R2B activ, PG9 binder)
Cc1cc2c(s1)c1cnn(CC(=O)NCCc3ccccc3)c(=O)c1n2C	PG9 binder 37, Rev-erbA mod 307 (no result: PKA-R1A act, PKA-R2B activ) | PG9 bind confirm 49 | PGV04 Ab binding 50 | Rev-erbA confirm 352
CCC(=O)c1cn(CC(=O)Nc2ccc(C)cc2C)c2ccccc12	PG9 binder 12, Rev-erbA mod 36 | PG9 bind confirm 12 | PGV04 Ab binding 18 | Rev-erbA confirm 40 | RORg counter 9.8
COc1ccc2c(c1)CCCC(Br)C2=O (stereo not given)	none
CC(=O)Nc1nnc(SCC(=O)c2ccc3c(c2)Cc2ccccc2-3)s1	PG9 binder 10, Rev-erbA mod 55 | PG9 bind confirm 21 | PGV04 Ab binding 49 | Rev-erbA confirm 18
CC(=O)c1ccc(N2CCN(S(=O)(=O)c3cc4c(cc3C)NC(=O)CO4)CC2)cc1	PG9 binder 37, Rev-erbA mod 31 | PG9 bind confirm 33 | PGV04 Ab binding 48 | Rev-erbA confirm 23
Cc1ccc(C)c2nc(SCC(=O)NCc3cccs3)c(C#N)cc12	none
CCc1ccccc1NC(=O)CSc1nc2cc(C(=O)NCC3CCCO3)ccc2c(=O)n1CC1CCCO1 (stereo not given)	none
CCC(C)n1c(=O)c(C(=O)Nc2ccccc2S(N)(=O)=O)c(O)c2ccccc21 (stereo not given)	PG9 binder 13.8, Rev-erbA mod 54.1 | PG9 bind confirm 13.7 | PGV04 Ab binding 22.7 | Rev-erbA confirm 31.0
COc1ccc2[nH]c(C(=O)Nc3ccc(F)cc3Br)cc2c1	PG9 binder 16.0, Rev-erbA mod 68.5 | PG9 bind confirm 22.5 | PGV04 Ab binding 64.8 | Rev-erbA confirm 79.0 | RORg counter inactive
COc1cc(NC(=O)C2CCCN(S(=O)(=O)c3ccc(C)cc3)C2)cc(OC)c1 (stereo not given)	none (no result: PKA-R1A act, PKA-R2B activ, PG9 binder)
O=C(c1ccco1)N1CCN(C(=O)c2cc(-c3ccncc3)nc3ccc(Br)cc23)CC1	none
Cc1ccccc1NC(=O)c1c(C)nc(SCC(=O)OCc2ccccc2)c(C#N)c1-c1ccc(F)cc1	none
c1nc(NCC2CCCOC2)c2cc(-c3ccc4c(c3)OCO4)ccc2n1 (stereo not given)	none (no result: PKA-R1A act, PKA-R2B activ, PG9 binder)
O=C(CNC(=O)c1sc2ccccc2c1Cl)NCc1cccc(C(F)(F)F)c1	PG9 binder 15, Rev-erbA mod 31 | PG9 bind confirm 17 | PGV04 Ab binding 19 | Rev-erbA confirm 17
O=c1oc(-c2ccccc2)nc2c1cnn2-c1ccccc1	none
Cc1ccc2nc(SCC(=O)Nc3ccc4sc(C)nc4c3)c(C#N)cc2c1	PG9 binder 33, Rev-erbA mod 73 | PG9 bind confirm 30 | PGV04 Ab binding 54 | Rev-erbA confirm 71 | RORg counter inactive
O=C(CSc1nc2[nH]ncc2c(=O)[nH]1)Nc1cccc(Cl)c1	none
CN1CCC(N[C@@H](Cc2ccccc2)C(=O)NCCCc2ccccc2)(C(=O)NCCc2c[nH]c3ccccc23)CC1	none (no result: PKA-R1A act, PKA-R2B activ, PG9 binder)
Cc1ccc(NC(=O)CCS(=O)(=O)c2ccccc2)cc1C	none (no result: PKA-R1A act, PKA-R2B activ, PG9 binder)
